Assay outcomes as filed in PubChem.
Hits are enriched below; roughly 19% of the tested compounds scored in any of these assays.
DT40 TDP1 CPT: DT40-hTDP1 cell growth loss with CPT; AID 686979; chicken DT40 Tdp1-/-;hTDP1 cells + 20 nM CPT, ATP luminescence, 48 h; 12% of 420,000 active; Potency, µM (highest dose often 46.2 µM), for the others: top-dose activity change, negative = growth inhibition, most hits filed as inhibitors; note: potency is the fitted concentration of half-maximal effect; nearly all actives have a fitted effect of over 55% in size
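Chicken DT40 Tdp1-/- cells complemented with human TDP1, 400 cells/well, exposed to compounds plus 20 nM camptothecin for at least 48 h at 37 C; viability read as ATP content by CellTiter-Glo luminescence.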
ELG1 repair inh: inhibitors of ELG1-dependent DNA repair in HEK293T cells | AID 504467 | HEK293T ELG1-luciferase reporter, luminescence, 16 h; DNA damage induced by 5-fluorouridine | Potency, µM (series often up to 46.1 µM), for inactives: at the top dose activity change, negative = inhibition, actives largely listed as inhibitors | 2.3% of 330,000 active; note: potency is the fitted concentration of half-maximal effect; nearly all actives have a fitted effect of over 55% in size
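Step one: seed 2,000 cells per well. Step two: pin-transfer compound or DMSO alongside 5-fluorouridine. Step three: incubate 16 hr, 37 °C, 5% CO2. Step four: add ONE-Glo, wait 30 min, read luminescence.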
HT1080-NT tox: kills 2HG-producing HT-1080-NT fibrosarcoma cells. HT-1080-NT fibrosarcoma viability, CellTiter-Glo ATP luminescence, 48 h. Potency, µM (series often up to 46.1 µM), for the others: at the top dose activity, negative = less viability, usual class: cytotoxic. 1.6% of 360,000 active. AID 686970;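 note: NT is the 2HG producing partner of a matched IDH1 knockdown line; potency is the fitted concentration of half-maximal effect; 0% = DMSO-treated cells and -100% = media-only wells without cells; nearly all actives have a fitted effect of over 55% in size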
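Luminescent CellTiter-Glo readout after 48 hours of compound exposure at 37 degrees C defined viability of HT-1080-NT cells. Activity was normalized to DMSO wells and cell-free media wells; concentration-response curves were fitted and assigned curve classes.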
TDP1 cell noCPT: qHTS for Inhibitors of human tyrosyl-DNA phosphodiesterase 1 (TDP1): qHTS in cells in absence of CPT | DT40 Tdp1-/- hTDP1 cells, no CPT, ATP luminescence, 48 h | Potency, µM (series often up to 46.2 µM), for the others: at the highest dose activity change, negative = growth inhibition, actives largely listed as inhibitors | 15% of 420,000 active; note: potency is the fitted concentration of half-maximal effect; nearly all actives have a fitted effect of over 55% in size
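Camptothecin absent (DMSO only). Human TDP1-complemented DT40 knockout cells, 400 cells/well, 37 °C for minimum 48 hr; ATP measured via CellTiter-Glo, 30 min dark incubation, luminescence.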
IL-1B inflam inh: blocks inflammasome-driven IL-1 beta release; THP-1 LPS/ATP IL-1B secretion, AlphaLISA, 16 h; active compounds read low; 4.7% of 360,000 active; AID 743279; activity change, % at 57.5 µM; in the data active = activity change below about -50%; inconclusive = mostly about -30% to -49%
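THP-1 cells pretreated 1 hr with compounds (up to 57.5 uM final), then stimulated with LPS (250 ng/mL final) plus ATP (1.25 mM final); secreted IL-1B measured by AlphaLISA after 16 hr, decreased signal indicating inhibition.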
HT1080 IDH1KD tx: toxicity to HT-1080 IDH1 knockdown cells (counter line) | HT-1080 IDH1 knockdown viability, ATP luminescence, 48 h | Potency, µM (top dose mostly 46.1 µM), inactives show at the highest dose activity, negative = toxicity, most hits filed as cytotoxic | 2% of 360,000 active;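 note: potency is the fitted concentration of half-maximal effect; 0% = DMSO wells and -100% = cell-free medium wells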
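IDH1KD HT-1080 cells, 750/well, RPMI + 5% FBS; compound pinned after 2 h settling; 48 h, 37 °C; CellTiter-Glo luminescence; % activity normalised to DMSO and no-cell wells; curves fitted, classed by r2 and efficacy.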
Active calls of the source: *; ? = inconclusive; nt = not tested or not shown; [ ] = another dose, or the depositor's remark. Unless noted, calls come from the whole dose curve; as a rule, active = well fitted curve in the direction sought with a large enough effect; inconclusive = small, poorly fitted or top-dose-only effect, or another doubt; inactive = no such curve, though single readings can be large; an effect the other way counts as inactive or inconclusive. Unless noted, % is set by controls: 0 for no effect and ±100 for the full control effect.

SMILES	DT40 TDP1 CPT	ELG1 repair inh	HT1080-NT tox	TDP1 cell noCPT	IL-1B inflam inh	HT1080 IDH1KD tx
O=C(CCN1C(=O)/C(=C/c2ccccc2Cl)SC1=S)NN1CCOCC1	?	15%	0%	?	-20	10%
CC(=O)N1CCc2cc(CNS(=O)(=O)c3ccc(Cl)s3)ccc21	?	nt	nt	15µM*	nt	nt
CC(C(=O)NCc1ccco1)n1nc(-c2ccccc2)c2cc(Cl)ccc21 (stereo not given)	?	8%	-1%	-26%	-6	2%
Cc1ccc(F)cc1C(=O)N1CCCC1(C)C(=O)NCC(C)C (stereo not given)	0%	nt	?	-10%	22	12%
Cc1nn(C(=O)c2c(F)cccc2F)c(C)c1S(=O)(=O)N1CCCCCC1	-2%	nt	nt	-10%	nt	nt
O=C(Cn1ncc2c([nH]c3ccccc32)c1=O)NCc1cccc(Cl)c1	-4%	nt	nt	-13%	nt	nt
COc1ccc(OC)c2c(/C=C/c3c(C)[nH]c4ccccc34)ccnc12	10µM*	nt	nt	11µM*	nt	nt
COc1cc2[nH]c(=O)n(CCC(=O)N3CC=C(c4ccccc4)CC3)c(=O)c2cc1OC	2%	1%	2%	-3%	13	18%
N=c1c(C(=O)NCCc2ccccc2)cc2c(=O)n3ccccc3nc2n1CC1CCCO1 (stereo not given)	?	?	-23%	?	22	-15%
CCN1C(=O)[C@@H]2[C@@H]3CN(S(=O)(=O)c4ccc(C)cc4)[C@@H](c4ccccc4)[C@@H]3C(=O)C[C@@H]2C1=O	-9%	nt	16%	-15%	-9	19%
CC(C)NC(=O)c1ccc(Cn2c(=O)c3cccn3c3cccnc32)cc1	4%	nt	nt	?	nt	nt
CC(C)C1COc2cc3oc(=O)ccc3cc2O1 (stereo not given)	-8%	nt	nt	-10%	nt	nt
CCOc1ccc(S(=O)(=O)Nc2ccc3c(c2)N(C(C)=O)CCC3)cc1	?	nt	nt	18µM*	nt	nt
O=[N+]([O-])c1ccc(Nc2nc(NCCO)nc(N3CCCC3)n2)cc1	?	?	-14%	21µM*	-25	1%
O=C(Nc1ccc(F)cc1)c1ccc(S(=O)(=O)N2CCOCC2)o1	-14%	16µM*	-18%	-30%	26	-6%
O=C(NCC1CCN(Cc2cccc(Cl)c2)CC1)Nc1cc(Cl)ccc1Cl	23µM*	nt	nt	13µM*	nt	nt
Cc1nc2cc(NCc3ccccc3O)ccc2n1Cc1ccccc1	?	?	-20%	?	-54*	-23%
CCN(CC)CCNC(=O)c1ccc(Sc2ccc(Cl)cc2)c(NC(C)=O)c1	?	-11%	-23%	?	-5	-10%
CC(C)(C)NC(=O)C(c1cccs1)N(CC1CCCO1)C(=O)Cn1nnc(-c2cccs2)n1 (stereo not given)	-13%	-1%	2%	-2%	10	-3%
COC(=O)[C@@]12CCCN1[C@H](c1ccc(-c3ccc(Cl)c(Cl)c3)cc1)[C@H]1C(=O)N(C)C(=O)[C@H]12	?	?	0%	12µM*	-20	-18%
Cc1ccc(C(=O)O)cc1NC(=S)NC(=O)c1ccc(-c2ccccc2)cc1	9%	?	-9%	-19%	0	-22%
COc1ccc(-n2cc(CN3CCCC3)c(-c3cccc(F)c3)n2)cc1	?	7%	-8%	21µM*	-77*	-18%
O=C(c1cccc(F)c1F)N1CCOc2ccc(CN3CCC(Oc4cccnc4)CC3)cc2C1	-14%[9.04 µM]	nt	nt	?	nt	nt
CC(C)c1nc(SCC(=O)N2c3ccccc3CC2C)c2ccccc2n1 (stereo not given)	?	?	?	?	-99*	-22%
CCCCN(C(=O)C1=NN(c2ccccc2)C(=O)CC1)c1c(N)n(CC(C)C)c(=O)[nH]c1=O	-2%	17%	-1%	11%	13	0%
SMILES	DT40 TDP1 CPT	ELG1 repair inh	HT1080-NT tox	TDP1 cell noCPT	IL-1B inflam inh	HT1080 IDH1KD tx
Cc1cc(-c2c(C)[nH]n(-c3ccc(Cl)cc3)c2=O)n[nH]1	7.3µM*	?	?	13µM*	148	?
CN(CCc1ccccc1)C(c1ccnc2ccccc12)c1nnnn1-c1ccc2c(c1)OCCO2 (stereo not given)	?	nt	?	16µM*	-4	?
COc1ccccc1CNS(=O)(=O)c1c(C)nc2sc(C)cn2c1=O	10%	nt	nt	8%	nt	nt
Cc1cc(C)nc(S/C=C/C(=O)c2ccccc2F)n1	2.1µM*	?	3.7µM*	3.7µM*	?	2.9µM*
CCN(CC)c1ccc(-c2sc(Nc3ccccc3)n[n+]2-c2ccc(F)cc2)cc1	?	?	-10%	26µM*	-1	?
CC(C)C1C(=O)N(Cc2cn(CC3CCCCC3)nn2)CCS(=O)(=O)N1Cc1ccc(-c2ccc(Cl)cc2)cc1 (stereo not given)	9.2µM*	nt	?	7.3µM*	-29	?
C/C(=N/NC(=O)c1ccc(Br)o1)c1cccc(NC(=O)c2ccc(C)o2)c1	16µM*	?	-4%	21µM*	-5	-1%
CCOC(=O)C1=CCN(S(=O)(=O)c2ccc(F)cc2)C1c1ccc(F)cc1 (stereo not given)	?	nt	-1%	15µM*	28	-3%
c1ccc(CN2CCC3CC2c2cc(N4CCCCC4)ccc23)cc1 (stereo not given)	?	nt	9%	?	27	5%
CC(=O)OC1COC(OC(C)=O)CO1 (stereo not given)	-21%	nt	-3%	-16%	21	-5%
O=[N+]([O-])c1ccc(OCCOCCOc2ccc([N+](=O)[O-])cc2)cc1	3%	5%	1%	-1%	-16	-5%
COc1cc(S(=O)(=O)NCCOC23CC4CC(CC(C4)C2)C3)c(OC)cc1Cl	15µM*	16µM*	9%	10µM*	-55*	6%
CCCCCCCCCCCCC/C=C/[C@@H](O)[C@H](CO)N(C)C	-2%[4.12 µM]	nt	nt	1%[4.12 µM]	nt	nt
N=c1n(CC(=O)c2ccc(Br)cc2)c2ccccc2n1Cc1ccccc1	5.2µM*	?	-23%	6.5µM*	-101*	-7%
Cc1ccc(OCc2nc(-c3ccc(C(=O)NCCc4ccc(S(N)(=O)=O)cc4)cc3)oc2C)cc1	15µM*	nt	nt	23µM*	nt	nt
